HCMV inh: inhibitors of human cytomegalovirus; activity change, negative = inhibition, % at 57.5 µM; 4.5% of 410,000 active; AID 1259415; HFF cells, HCMV-luciferase reporter, 72 h; hits give low values; in the data active = activity change below about -60%; inconclusive = no clear call, values can overlap the other calls; inactive = above about -39%
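Inhibition of viral replication was scored as loss of reporter luminescence in HFFs infected with HCMV-luciferase (MOI 1 PFU/cell) for 72 h; compounds tested at 2 doses, normalized to buffer and Salinomycin controls.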
Giardia FBPA inh: blocks Giardia fructose-bisphosphate aldolase activity; 0.71% of 290,000 active; Potency, µM (doses to about 59.6 µM), for inactives: at the highest dose activity, negative = inhibition, actives largely listed as inhibitors; purified Giardia FBPA; A8B2U2; note: potency is the fitted concentration of half-maximal effect; nearly all actives have a fitted effect of over 55% in size
Target sequence (A8B2U2 whole entry, looked up): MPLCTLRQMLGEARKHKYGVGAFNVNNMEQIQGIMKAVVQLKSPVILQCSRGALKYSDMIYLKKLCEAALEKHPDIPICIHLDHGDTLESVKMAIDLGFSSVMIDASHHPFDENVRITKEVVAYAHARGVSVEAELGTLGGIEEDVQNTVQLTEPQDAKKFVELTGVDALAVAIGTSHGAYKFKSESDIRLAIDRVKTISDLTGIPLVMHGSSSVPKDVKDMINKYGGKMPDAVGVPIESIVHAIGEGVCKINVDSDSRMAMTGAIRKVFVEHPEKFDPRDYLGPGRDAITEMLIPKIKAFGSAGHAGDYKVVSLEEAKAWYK
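Giardia FBPA (40 nM reagent) was preincubated 10 min at RT with compound (up to 57.5 uM final), then substrate plus GAPDH/TPI/NAD/arsenate coupling system with diaphorase/resazurin was added; resorufin fluorescence (525/598 nm) was read after 20 min.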
RE007 growth inh: less growth of the S. pombe RE007 Vpr strain; S. pombe RE007 Vpr strain, BacTiter-Glo ATP luminescence, 24 h; Potency, µM (series often up to 92.2 µM), for inactives: top-dose activity change, negative = less growth, usual class: inhibitors; 0.21% of 360,000 active; AID 651644; active = well fitted falling curve with a large enough effect; inconclusive = small, poorly fitted or top-dose-only effect; inactive = no such curve, though single readings can be large or run the other way; note: potency is the fitted concentration of half-maximal effect; nearly all actives have a fitted effect of over 50% in size
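Fission yeast RE007 carrying one integrated HIV-1 vpr copy, seeded at OD 0.01 in PMG+AL medium with 23 nL pinned compound. Grown 24 h at 30 degrees; viability read by BacTiter-Glo luminescence after 5 min.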
TbPYK inhibitor: inhibitors of Trypanosoma brucei pyruvate kinase. Q57TT1. TbPYK enzyme, Kinase-Glo Plus ATP luminescence, 45 min. Potency, µM (series often up to 76.8 µM), without a hit: at the highest dose activity, negative = inhibition, most hits filed as inhibitors. 0.12% of 410,000 active. AID 624173; note: potency is the fitted concentration of half-maximal effect; nearly all actives have a fitted effect of over 50% in size
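TbPYK + substrate in 50 mM TEA pH 7.2, 100 mM KCl, 10 mM MgCl2, 0.05% BSA, 0.01% Tween-20; cpd pinned; ADP 130 uM final; 45 min RT; Kinase-Glo Plus 10 min; luminescence endpoint.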
Sm TGR block: S. mansoni TGR enzyme inhibition; Q962Y6; purified TGR, DTNB reduction, TNB absorbance 405 nm; Potency, µM (highest dose often 114 µM), without a hit: at the top dose activity change, negative = inhibition, hits mostly inhibitors; 3% of 360,000 active; note: potency is the fitted concentration of half-maximal effect; nearly all actives have a fitted effect of over 60% in size
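Kinetic colorimetric format: TGR-catalysed, NADPH-driven DTNB reduction monitored via TNB absorbance. Enzyme dispensed at 20 nM; compound exposure 15 min at room temperature before reaction start.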
FMDV antiviral: blocks foot and mouth disease virus; 1.2% of 410,000 active; FMDV antiviral cell-based qHTS; AID 1159524; Potency, µM (doses to about 57.9 µM), for inactives: at the top dose activity change, negative = inhibition, usual class: inhibitors; calls by dose curve; tested in HEK293T cells; note: read-out not given here; potency is the fitted concentration of half-maximal effect; nearly all actives have a fitted effect of over 45% in size
* marks the source's active call; other numbers are inactive results; ? = inconclusive; nt = no result shown; [ ] = dose if it differs, or a comment. Only some compounds are listed: those with a hit (about 7.7% of all), similar ones and a draw of the others. Unless noted, calls come from the whole dose curve; as a rule, active = well fitted curve in the direction sought with a large enough effect; inconclusive = small, poorly fitted or top-dose-only effect, or another doubt; inactive = no such curve, though single readings can be large; an effect the other way counts as inactive or inconclusive. % is set by controls: 0 for no effect and ±100 for the full control effect.

SMILES	HCMV inh	Giardia FBPA inh	RE007 growth inh	TbPYK inhibitor	Sm TGR block	FMDV antiviral
CN(Cc1cnccn1)C(=O)C1CCC(=O)N(CCc2ccccc2)C1 (centres undefined)	4	12%	1%	2%	-1%	2%
COc1ccc(C(=O)CN2C(=O)c3ccccc3S2(=O)=O)cc1	-92*	0%	-5%	-4%	3%	5.6µM*
CCCCNC(=O)c1nc2ccccc2nc1-c1ccc(F)cc1	-2	nt	nt	nt	nt	nt
CCOC(=O)c1ccc(NC(=O)c2c(NCc3cccc(OC)c3OC)sc3c2CCC3)cc1	3	nt	nt	?	4%	-5%
COCCCNC(=O)CS(=O)(=O)Cc1nc(-c2cccc(OC)c2)oc1C	5	-2%	3%	6%	?	-16%
Cc1ccc(O)c(C(=O)c2cnn(C(=O)Cc3csc(C)n3)c2)c1	?	18%	25µM*	-5%	-15%	0%
CC(C)(C)OC(=O)NCCCCCc1nnc(SCc2ccc(F)cc2)o1	-67*	0%	-22%	-8%	-8%	?
c1ccc(CNc2ncnc3sccc23)cc1	-94*	-4%	2%	-2%	-19%	?
CCN1C(=O)N[C@@H](CCc2ccccc2)[C@@H](C(=O)OC)[C@H]1C	8	7%[12.9 µM]	2%	0%	2.2µM*	-19%
CC1(C)C(=O)C=C[C@@]2(C)C1C=C[C@@]1(C)C2CC[C@@]2(C)C(c3ccoc3)OC(=O)C3OC312 (some centres undefined)	nt	-3%	nt	nt	nt	?
COc1ccc2ccccc2c1C1CC(=O)N2CN(Cc3ccco3)CSC2=C1C#N (centres undefined)	6	?	-5%	?	5.6µM*	-23%
COc1ccccc1NC(=O)C(=O)NCC(c1ccc2c(c1)OCO2)N1CCOCC1 (centres undefined)	2	nt	nt	2%	-3%	1%
COc1ccc(/C=C/C(=O)NC(=S)NCCc2ccc(OC)c(OC)c2)cc1	-62*	1%	-2%	-6%	3%	?
COc1ccc(-c2csc(NC(=S)NC(=O)/C=C/c3ccco3)n2)cc1Br	-73*	-10%	17%	1%	-32%	-9%
Cc1cc2nc(N=C(N)N)nc(C)c2cc1C	-99*	-4%	10%	0%	2%	?
CCCS(=O)(=O)c1c(S(=O)(=O)CCC)c2c(C)cccn2c1C(N)=O	-15	0%	3%	-9%	-27%	9%
O=c1c2ccccc2nnn1Cc1ccco1	-4	nt	nt	nt	nt	nt
C=CCn1cccc(/C=C/C(=O)c2ccc(C(C)(C)C)cc2)c1=S	8	-12%	-4%	-22%	-14%	25µM*
CCc1nnc(NC(=O)CCc2ccc(C)o2)s1	6	1%	4%	0%	-21%	0%
COc1cc(C(C(=O)NC2CCCCC2)N(Cc2cccs2)C(=O)Cc2c[nH]c3ccccc23)cc(OC)c1OC (centres undefined)	-79*	-3%	-2%	-9%	2%	?
CCOC(=O)c1c(C)[nH]c(C(=O)N/N=C/c2cc([N+](=O)[O-])ccc2O)c1C	4	31%	4%	-6%	-3%	-12%
COc1ccc(C2/C=C\CN(C(=O)c3ccc(C)cc3)C(C)C(=O)N2Cc2ccc(F)cc2)cc1 (centres undefined)	nt	-7%	nt	nt	nt	nt
COc1ccc(C(=O)NC(=S)Nc2ccc(CN3CCOCC3)cc2)cc1Cl	?	nt	-5%	2%	14µM*	?
Cc1ccc2[nH]c(=O)c(C(c3nnnn3CC3CCCO3)N3CCc4ccccc4C3)cc2c1 (centres undefined)	37	?	4%	-24%	25µM*	18%
O=C1[C@@H]2[C@H]3C(=CC[C@@H]2C(=O)N1Cc1ccccc1)C1(OCCCO1)[C@H]1O[C@@H]1[C@H]3O	nt	-9%[12.9 µM]	nt	nt	nt	nt
SMILES	HCMV inh	Giardia FBPA inh	RE007 growth inh	TbPYK inhibitor	Sm TGR block	FMDV antiviral
COCC(C)n1c(SCc2cc(=O)n3cc(C)ccc3n2)nc2ccccc2c1=O (centres undefined)	-61*	-1%	13%	9%	6%	-29%
Oc1c(C(Nc2cccc(C(F)(F)F)c2)c2ccncc2)ccc2cccnc12 (centres undefined)	-99*	-16%	-26%	117%	35µM*	-16%
S=c1[nH]nc(-c2cccnc2)n1C1CCCCC1	2	-23%	0%	?	4%	-11%
CN1C(=O)C(CC(=O)NCCc2ccccc2)N(NC(=O)c2cccc(F)c2)C1=S (centres undefined)	9	?	2%	-4%	-4%	1%
COc1cc(C2C3=C(CC(C)(C)CC3=O)NC3=C2C(=O)c2ccccc23)ccc1O (centres undefined)	-26	-8%	-7%	-10%	-12%	-10%
CC1CCCN(Cc2c(O)ccc3c(=O)c(-c4ccccc4Cl)c(C(F)(F)F)oc23)C1 (centres undefined)	6	nt	nt	2%	11%	-24%
N#C/C(=N\Nc1cccc(Cl)c1)C(=O)c1ccccc1	-87*	1%	-14%	0%	0%	18%
COc1ccc(NC(=O)c2c(NCc3cccc(OC)c3)sc3c2CCCC3)cc1	?	nt	nt	-21%	-33%	32%
COC(=O)C1=C(O)C(C(=O)OC)C(c2ccc(C)cc2)C(C#N)(C#N)C1c1ccc(C)cc1 (centres undefined)	-96*	-2%	9%	2%	0%	-18%
Cc1nc(N=C(N)N)nc2ccccc12	-81*	1%	-3%	4%	-3%	?
CC1CCN(CCCNC(=O)c2cc(Sc3ccc(F)cc3)nc3ccccc23)CC1	-65*	nt	nt	-5%	-6%	-17%
COCCN(C(=O)CCc1ccccc1OC)c1nnc(-c2cccnc2)s1	-61*	-8%	3%	-4%	14%	?
C[C@]12CCC3[C@@H](CC[C@@H]4C[C@H](O)CC[C@]34C)[C@@H]1CCC2=O (some centres undefined)	-75*	nt	17%	1%	1%	-1%
CCN1CCN(CCCNC(=O)c2cc3c(=O)n(C)c4ccccc4c3s2)CC1	-12	nt	nt	0%	-32%	-12%
CN1CCN(c2ncc3nc(-c4ccc(Cl)cc4)c(=O)n(Cc4cccs4)c3n2)CC1	nt	-4%	nt	nt	nt	-3%
